# Assay results as given in PubChem BioAssay AID686978 (National Center for Advancing Translational Sciences (NCATS), 2013).
# Screen size: about 420,000 compounds; about 64,000 (15%) were called active. Not shown: some 27% with an inconclusive outcome. Calls follow the shape of the dose curve; as a rule, active = well fitted inhibition curve with a large enough effect; inconclusive = small, poorly fitted or top-dose-only effect; inactive = flat fitted curve, though single readings scatter. These entries were drawn from the full list. A call without a number means that no potency is given here.
# Experiment: qHTS for Inhibitors of human tyrosyl-DNA phosphodiesterase 1 (TDP1): qHTS in cells in absence of CPT; also: nearly all actives have a fitted effect of over 55% in size
# Conditions: DT40 Tdp1-/- hTDP1 cells, no CPT, ATP luminescence, 48 h; activity change, negative = growth inhibition: at 46.2 µM (top of the series)
# How it was run: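 Readout: luminescence from CellTiter-Glo after 30 min in the dark at RT. Cells: DT40 Tdp1-/- with stable hTDP1, 400/well. Exposure: compounds alone, ≥48 hr, 37 °C.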
# Potency is read from the fitted curve at half-maximal effect.
row,Structure (SMILES),Potency
1,Cc1occc(=O)c1OCc1c(Cl)cccc1Cl,inactive
2,CCc1ccc(NC(=O)C2CCCN2S(=O)(=O)c2ccc3nc(-c4ccccc4)[nH]c3c2)cc1 (stereo unspecified),23.1 µM (active)
3,CCn1c(COc2ccccc2)nnc1SCC(=O)NCc1ccco1,inactive
4,CCN(CCCNC(=O)c1cc(Nc2ccc(OC)cc2)nc2ccccc12)c1cccc(C)c1,20.6 µM (active)
5,O=C(NCCc1c[nH]c2ccccc12)C(=O)NCC1CCCO1 (stereo unspecified),inactive
6,C=CCC(Nc1ccccc1)c1cccc(OC)c1OC (stereo unspecified),inactive
7,Cc1ccc(C(=O)Nc2nc(N)n(-c3ccccc3)n2)cc1,inactive
8,O=c1c2cc(Br)ccc2nc(-c2cccc(Cl)c2)n1O,23.1 µM (active)
9,COc1ccccc1-n1c(CNC(=O)c2ccccc2)nnc1SCC(=O)Nc1nnc(C)s1,inactive
10,O=C(CSc1nnc(-c2ccncc2)o1)NCc1ccc(Cl)cc1,inactive
11,CCOC(=O)c1ccccc1NC(=S)N1CCC(C(N)=O)CC1,inactive
12,Cc1ccsc1CN(C(=O)c1oc2ccc(Br)cc2c1C)C1CCS(=O)(=O)C1 (stereo unspecified),6.51 µM (active)
13,COc1ccc(C(=O)CCC(=O)Nc2cccnc2)c(OC)c1,inactive
14,O=C(NCc1ccccc1Cl)c1csc2c1CCCCC2,inactive
15,CC(C)S(=O)(=O)c1oc(-c2ccc(F)cc2)nc1S(=O)(=O)c1ccc(F)cc1,0.326 µM (active)
16,O=C(NCCCN1CCCC1=O)C(=O)NCC1OCCN1S(=O)(=O)c1ccc(Br)cc1 (stereo unspecified),0.411 µM (active)
17,O=C(Nc1ncccn1)c1cccs1,inactive
18,Cc1ccc(S(=O)(=O)Nc2nc3ccccc3s2)cc1[N+](=O)[O-],inactive
19,C#CCOCCOCCOCCNc1nc(N2CCOCC2)nc(N2CCN(C(=O)[C@H](Cc3ccc(O)cc3)n3cc(CCO)nn3)CC2)n1,inactive
20,CSCCC(NC(=O)COc1ccccc1)C(=O)OCCOc1ccc(Br)cc1 (stereo unspecified),inactive
21,O=C(OCC(=O)N1CCCC1)c1ccco1,inactive
22,c1ccc(Nc2n[nH]nc2-c2ccccc2)cc1,inactive
23,Cn1c(=N)n(CC(O)c2ccccc2)c2ccccc21 (stereo unspecified),inactive
24,CCCn1nc(C(=O)OCc2nc(N)nc(Nc3ccccc3C)n2)c2ccccc2c1=O,inactive

row,Structure (SMILES),Potency
1,CSCCC(NC(=O)c1ccc(Cl)cc1Cl)C(=O)NNC(=O)c1csc(N2CCOCC2)n1 (stereo unspecified),inactive
2,Cc1ccc(Cl)cc1-c1ccc(/C=N/n2cnnc2)o1,inactive
3,O=C(O)c1[nH]c2ccccc2c1C(c1cccc(O)c1)c1c(C(=O)O)[nH]c2ccccc12,inactive
4,CC(=O)NC(=S)Nc1ccc(NC(=O)c2cccnc2)cc1,inactive
5,CC1CN(S(=O)(=O)c2ccc(C(=O)NN3CCN(C)CC3)cc2)CC(C)O1 (stereo unspecified),inactive
6,COC(=O)c1sc(SC)c(S(=O)(=O)C(C)C)c1N/N=C(\C#N)S(=O)(=O)c1ccccn1,inactive
7,O=C(CNC(=O)c1ccc2ccccc2c1)Nc1ncccc1O,inactive
8,Cc1nc2scc(-c3cccs3)c2c(=O)n1N,inactive
9,CCCCN1CC(COCc2ccccc2)OCCS1(=O)=O (stereo unspecified),inactive
10,C[C@@H]1CN([C@H](C)CO)C(=O)c2cc(NC(=O)NC3CCCCC3)ccc2O[C@H]1CN(C)S(C)(=O)=O,inactive
11,Cc1c(CCC(=O)N[C@@H](CC(C)C)C(=O)O)c(=O)oc2c(C)c3oc4c(c3cc12)CCCC4,inactive
12,CCCS(=O)(=O)N1CCCC(C(=O)NCc2ccco2)C1 (stereo unspecified),inactive
13,O=C(NCCCN1CCN(C2CCCCC2)CC1)Nc1ccccc1C(F)(F)F,inactive
14,CO[C@H]1[C@H](NC(=O)C(C)C)c2ccccc2C12CCN(Cc1cnc(N(C)C)s1)CC2,inactive
15,O=c1[nH]c(CSc2ncc(-c3ccc(F)cc3)n2Cc2ccco2)nc2ccccc12,20.6 µM (active)
16,COc1cc(OC)c(C(=O)NNC(=O)c2ccccc2-n2cccc2)cc1OC,inactive
17,CCN(CC)CCN(C(=O)c1ccc(S(=O)(=O)N2CCOCC2)cc1)c1nc2cc3c(cc2s1)OCCO3,inactive
18,CCCCN(C)CCCNC(=O)c1cc(-c2cccs2)nc2ccccc12,29.1 µM (active)
19,CNc1nc(SC)nc(N(C#N)CC(=O)OC)n1,inactive
20,Cc1ccc2c(cnn2C(=O)CCC(=O)NC2CCCC2)c1,inactive
21,CSC(=S)N/N=C/c1c[nH]c2ccccc12,0.92 µM (active)
22,CC(C)NC(=O)C1(C)CCCCCN1C(=O)c1ccc(-c2ccccc2)cc1 (stereo unspecified),9.2 µM (active)
23,COc1ccc(/C=C2\SC(=S)N(CCC(=O)N3CCOCC3)C2=O)cc1OC,inactive
24,CN(C)/C=C/C(=O)c1ccccc1F,inactive

row,Structure (SMILES),Potency
1,CCOC(=O)C1CCN(C(=O)CC2C(=O)N(Cc3ccccc3)C(C)c3nc4ccccc4n32)CC1 (stereo unspecified),inactive
2,CCSc1nc2sc3c(c2c(=O)[nH]1)CC(C)(C)OC3,inactive
3,CC(C)C[C@H](NC(=O)NCCc1ccc(Cl)cc1)C(=O)O,inactive
4,COc1ccc(C(=O)CN2C(=O)NC(C)(c3ccc(C)cc3)C2=O)cc1OC (stereo unspecified),inactive
5,CCCC/C(C)=N/NC(=O)NC1CCCCC1,inactive
6,Cc1cc(C)cc(NC(=O)CN2C(=O)c3ccccc3C2=O)c1,inactive
7,CC(C)(C)S(=O)(=O)N1Cc2cc(CO)cc(CCO)c2[C@H]1CCO,inactive
8,COc1cccc(CNC(=O)Cn2c(=O)c3cccn3c3ccc(F)cc32)c1OC,inactive
9,CCc1nnc(NC(=O)c2cc(S(=O)(=O)N3CCCCC3)ccc2C)s1,inactive
10,CCOc1ccccc1CNC(=O)C1CCCN(S(=O)(=O)c2ccc3c(ccn3C)c2)C1 (stereo unspecified),16.4 µM (active)
11,NC1=NC(c2cc(F)cc(F)c2)n2c(nc3ccccc32)N1 (stereo unspecified),inactive
12,CC(=O)Nc1ccc(NC(=O)C2CCCN2S(=O)(=O)c2cccc(C(F)(F)F)c2)cc1 (stereo unspecified),inactive
13,Cc1oc(-c2ccccc2F)nc1CS(=O)(=O)CC(=O)NCCCN(C)C1CCCCC1,inactive
14,O=C(C1CCCN1S(=O)(=O)c1ccc(Br)cc1)N1CCOCC1 (stereo unspecified),inactive
15,Cc1c(O)cc2c(c1C)O[C@](C)(CCC[C@H](C)CCC[C@H](C)CCCC(C)C)CC2,inactive
16,S=c1[nH]nc(-c2cccnc2)n1/N=C/C(Cl)=C\c1ccccc1,23.1 µM (active)
17,COc1cc2ccccc2cc1C(=O)Nc1ccc(NC(=O)c2cccs2)cc1,20.6 µM (active)
18,Cn1c(=O)c2c(SCC(=O)N3CCOCC3)nc(C3CC3)nc2n(C)c1=O,inactive
19,CN(C)c1ccc(/C=N/N(Cc2ccccc2)c2ccccc2)cc1,inactive
20,Cc1ccc(NC(=S)N2CCN(c3ncccn3)CC2)cc1C,inactive
21,CCOc1ccc(N2CC(C(=O)NCc3ccccn3)CC2=O)cc1 (stereo unspecified),inactive
22,COc1ccccc1N1CCN(C(=O)c2ccc(S(=O)(=O)N3CCCCC3)cc2)CC1,25.9 µM (active)
23,CCNC(=S)NNC(=O)c1ccc2ncccc2c1,inactive
